Screening results deposited in PubChem BioAssay by National Center for Advancing Translational Sciences (NCATS).
Compounds with a hit are over-represented: about 1.8% of the library has one in this group of screens.
HEK293 tox = qHTS of GLP-1 Receptor Inverse Agonists: Cytotox Screen; HEK293 cAMP-luciferase reporter cells, luminescence, 24 h; Potency, µM (titrated, usually from 38.3 µM), for inactives: at the top dose activity change, negative = inhibition, hits mostly inhibitors; 0.13% of 410,000 active; AID 624418, 2012;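 also: loss of luciferase light is scored as toxicity; % is scaled to controls: 0 for no effect and ±100 for the full control effect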
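Cells in DMEM/10% Nu serum/1% pen-strep, 1536-well format. Pre-incubated 12 h, dosed with 23 nL compound, incubated a further 24 h. Luciferase detection, 12 min at room temp, luminescence.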
Pin1 inh = qHTS Assay to Find Inhibitors of Pin1; Peptidyl-prolyl cis-trans isomerase NIMA-interacting 1 (Homo sapiens), Q13526; Pin1 FP peptide displacement, HiFluor488, 10 min; Potency, µM (titrated, usually from 115 µM), inactives show at the top dose activity, negative = inhibition, usual class: inhibitors; 0.009% of 390,000 active; active = well fitted inhibition curve with a large enough effect in the polarisation, with a control signal flat, not every such curve was filed as active; inconclusive = small, poorly fitted or top-dose-only effect, or effect the other way, or a change in a side signal; inactive = no such curve, though single readings can be large or run the other way; the % refers to the polarisation; also: % is scaled to controls: 0 for no effect and ±100 for the full control effect
Target sequence (Q13526 whole entry, looked up): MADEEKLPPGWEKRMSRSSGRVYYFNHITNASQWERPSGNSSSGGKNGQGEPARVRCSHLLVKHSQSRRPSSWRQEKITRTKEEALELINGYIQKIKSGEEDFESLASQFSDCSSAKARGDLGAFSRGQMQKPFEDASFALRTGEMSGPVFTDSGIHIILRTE
Tb PGK inh = qHTS Assay to Find Inhibitors of Phosphoglycerate Kinase; Phosphoglycerate kinase, glycosomal (Trypanosoma brucei brucei), P07378; Potency, µM (series often up to 57.5 µM), without a hit: at the top dose activity change, negative = inhibition, hits mostly inhibitors; PGK/GAPDH coupled, Kinase-Glo luminescence, 60 min; 0.043% of 380,000 active; also: % is scaled to controls: 0 for no effect and ±100 for the full control effect; nearly all actives have a fitted effect of over 60% in size
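Luminescent ATP detection (Kinase-Glo Plus) follows a 60-minute room-temperature incubation, with wells lacking PGK as controls. Buffer: 100 mM TEA (pH 7.6), 5 mM MgCl2, 0.01% Tween-20. Coupling enzyme GAPDH (100 nM final) supplies unstable 1,3-BPG in-well.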
GLP1R inv ag = qHTS of GLP-1 Receptor Inverse Agonists (Inhibition Mode); Glucagon-like peptide 1 receptor (Homo sapiens), P43220; HEK293 GLP-1R CRE-luciferase, luminescence, 24 h; GLP-1R form is constitutively active; Potency, µM (titrated, usually from 38.3 µM), for inactives: at the top dose activity change, negative = inhibition, hits mostly inhibitors; 1.6% of 410,000 active; AID 624417, 2012; also: % is scaled to controls: 0 for no effect and ±100 for the full control effect; nearly all actives have a fitted effect of over 55% in size
Target sequence (P43220 whole entry, looked up): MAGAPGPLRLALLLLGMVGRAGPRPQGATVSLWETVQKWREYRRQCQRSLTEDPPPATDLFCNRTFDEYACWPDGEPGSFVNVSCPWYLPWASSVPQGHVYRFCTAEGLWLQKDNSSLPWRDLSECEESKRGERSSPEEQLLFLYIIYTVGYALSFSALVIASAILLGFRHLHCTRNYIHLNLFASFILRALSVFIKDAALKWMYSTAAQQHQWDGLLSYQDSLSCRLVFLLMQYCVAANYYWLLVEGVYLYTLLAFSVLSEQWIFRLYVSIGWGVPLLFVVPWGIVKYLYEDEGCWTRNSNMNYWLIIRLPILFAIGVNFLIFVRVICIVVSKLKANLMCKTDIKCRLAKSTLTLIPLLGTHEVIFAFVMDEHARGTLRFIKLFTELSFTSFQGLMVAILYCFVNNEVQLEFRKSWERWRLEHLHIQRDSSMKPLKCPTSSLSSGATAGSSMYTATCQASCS
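Using stably transfected HEK293 (constitutively active GLP-1R, cAMP-luciferase reporter), compounds were incubated 24 hr and luciferase measured by luminescence.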
GLP1R ag = qHTS of GLP-1 Receptor Agonists; Glucagon-like peptide 1 receptor (Homo sapiens), P43220; HEK293 GLP-1R CRE-luciferase, luminescence, 4-6 h; cells express a hypersensitive GLP-1R form; Potency, µM (titrated, usually from 45.6 µM), for inactives: at the top dose activation, usual class: activators; 0.007% of 380,000 active; also: % of control where 0% means no effect
Tb PFK inh = qHTS Assay to Find Inhibitors of T. brucei phosphofructokinase; ATP-dependent 6-phosphofructokinase (Trypanosoma brucei brucei), O15648; 0.17% of 330,000 active; Potency, µM (highest dose often 57.5 µM), for inactives: at the top dose activity, negative = inhibition, actives largely listed as inhibitors; T. brucei PFK, ADP-Glo luminescence;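 also: 0% = uninhibited 1x PFK enzyme wells and -100% = no-enzyme wells; nearly all actives have a fitted effect of over 60% in size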
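PFK 1.25 nM, F6P 0.5 mM, ATP 0.1 mM, 0.1 M TEA pH 8.0, 5 mM MgCl2, 0.01% Tween20, 0.1% BSA; 45 min RT. ADP-Glo readout. qHTS titration up to 57 uM; curves fitted, compounds curve-classed.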
* hit, by the source's call; i = inactive; u = inconclusive; x = no result shown; [ ] = dose if it differs, or a comment. Unless noted, calls follow the shape of the dose curve; as a rule, active = well fitted curve in the direction sought with a large enough effect; inconclusive = small, poorly fitted or top-dose-only effect, or another doubt; inactive = no such curve, though single readings can be large; an effect the other way counts as inactive or inconclusive. Potency is read from the fitted curve at half-maximal effect.

SMILES	HEK293 tox	Pin1 inh	Tb PGK inh	GLP1R inv ag	GLP1R ag	Tb PFK inh
c1ccc(-c2nc(NCCCN3CCOCC3)c3ccccc3n2)cc1	-27%	2%	12%	u	5%	5%
Cc1sc2nc(CN3CCOCC3)[nH]c(=O)c2c1-c1ccccc1	-12%	2%	1%	-1%	-2%	3%
COC(=O)c1ccc(NC(=O)N2CCN(Cc3cc(=O)n4nc(-c5ccc(C)cc5)sc4n3)CC2)cc1	2%	1%	-5%	8%	x	x
CC(NC(=O)Nc1cc(Cl)ccc1Cl)c1c(-n2cccc2)sc2c1CCCC2 (stereo not given)	-10%	8%	10%	3.5µM*	x	x
COc1c(C(CC(C)C)OC(C)=O)ccc2c1C(=O)OCc1cc(C)cc(O)c1O2 (stereo not given)	-3%	11%	-2%	10µM*	4%	2%
OC(COc1ccc2ccccc2c1Br)Cn1cnc(-c2ccccc2)c1 (stereo not given)	-23%	10%	9%	10µM*	5%	-3%
CC(C)(C)S(=O)(=O)N1C[C@@H]2CC/C=C\C/C=C\2[C@H]1CCO	-4%	-3%	-4%	5µM*	-4%	x
O=C(COc1ccc(/C=N/NC(=O)c2cc3ccccc3o2)cc1Cl)Nc1ccccc1	u	80%	-6%	4.5µM*	-1%	u
Cc1ccc2nc(C3CCCN(C(=S)Nc4cccc(C)c4C)C3)[nH]c2c1 (stereo not given)	11µM*	-1%	x	u	-8%	1%
CCNc1nc(NCC)nc(-n2cc(C(=O)c3cc(Cl)ccc3O)cn2)n1	x	1%	x	x	x	x
O=C(c1ccccc1)C1OC1C(=O)c1ccccc1 (stereo not given)	-24%	3%	-3%	u	-2%	x
c1ccc(CCSc2nccn2-c2ccccc2)cc1	4%	10%	-8%	u	7%	-2%
COc1ccc2ncnc(NCc3cccs3)c2c1-c1ccc2c(c1)OCO2	x	-6%	x	x	x	x
O=C(Nc1ccccc1)Nc1cccc2cccnc12	-13%	1%	0%	10µM*	1%	u
Cc1cc(/C=N/NC(N)=S)c(C)n1-c1ccc(Cl)c(Cl)c1	3.2µM*	2%	2%	u	8%	-11%
CCc1ccc(CNC(=O)c2cnc3sc(N(CC)CC)nn3c2=O)cc1	0%	-9%	4%	-4%	x	x
Cc1ccc(NC(=O)Cn2c(=O)n(CC3CCCO3)c(=O)c3ccccc32)cc1 (stereo not given)	1%	1%	7%	12%	1%	x
CCC(C)Sc1cc(-c2nc3ccc(C)cn3c2NCc2ccccc2)ccc1OC (stereo not given)	-18%	0%	-3%	u	-6%	x
CCOC(=O)N1CCC(Nc2cc(C)nc3c(-c4ccccc4OC)c(C)nn23)CC1	1%	u	-8%	u	5%	0%
COc1ccc2oc(C(=O)OCC(=O)N(C)Cc3ccccc3)c(C)c2c1	18%	5%	-3%	u	7%	-5%
CCCCc1ccc(NC(=O)CC(C)=O)cc1	u	-5%	-5%	-2%	-10%	2%
Cc1ccc(S(=O)(=O)c2ccc(Oc3cccc(C)c3)cc2)cc1	-3%	8%	-1%	10µM*	-4%	0%
Cc1c(N(C)C)nc2ccccc2c1N	7%	1%	-9%	13%	4%	0%
Cn1c2ccccc2c(=O)c2ccc(C#CC3(O)CCCCC3)cc21	125%	10%	-9%	7.9µM*	-10%	0%
Cc1ccc(C(=O)NC(C)c2ccc(F)cc2)cc1 (stereo not given)	-14%	-9%	1%	2%	2%	0%
SMILES	HEK293 tox	Pin1 inh	Tb PGK inh	GLP1R inv ag	GLP1R ag	Tb PFK inh
Cc1ccc(C23CC4CC(CC(NC(=O)NCCN(C)C)(C4)C2)C3)cc1	u	4%	-4%	u	-5%	1%
NCC/C=C1/c2ccccc2CSc2ccccc21	u	1%	-8%	3.2µM*	-2%	0%
CCOC(=O)C1=C(CNCc2ccc(C)cc2)NC(=O)NC1c1ccc(OC)cc1 (stereo not given)	u	-1%	-1%	13µM*	10%	-2%
COc1ccccc1CNS(=O)(=O)c1ccc(F)c(C(=O)Nc2cc(Cl)ccc2OC)c1	11%	14%	0%	u	x	x
CC1=Nc2ccccc2/C1=C/c1sc(=N)n(-c2nccs2)c1O	u	u	3%	2.5µM*	3%	0%
COC(=O)CSc1nc(N2CCCCC2)c2c(c1C#N)CCCC2	21%	-2%	-2%	10µM*	-1%	-2%
CCCCN(C)C(=O)CSc1nc2ccccc2nc1Cc1ccc(C)cc1	-20%	48%	-4%	11µM*	x	x
CCOc1ccc(C(=O)COC(=O)c2c(-c3ccccc3)noc2C)cc1	u	9%	-1%	10µM*	10%	-2%
CC(C)c1cc(C(=O)NCc2ccccc2)no1	2%	-7%	-4%	8%	x	x
Cc1ccc2sc(N(CCCN(C)C)C(=O)c3ccc(S(=O)(=O)N(C)C4CCCCC4)cc3)nc2c1C	u	14%	-10%	2.8µM*	-7%	3%
C=C(C)COc1ccc(-c2ncncc2Oc2ccc(OC)cc2)c(O)c1	30%	7%	-2%	10µM*	-1%	-2%
CN1C2CCC1CC(NC(=O)n1c(=O)[nH]c3ccccc31)C2 (stereo not given)	x	x	x	x	4%	x
COc1ccccc1CN(Cc1nc2ccccc2c(=O)[nH]1)C(=O)Nc1ccccc1C	u	2%	i	0%	3%	0%
